The list is not random: actives were taken first. Their share in the collection is about 12%.
JMJD2A Tudor – inhibitors of human JMJD2A Tudor domain; 390,000 compounds, 4.4% hits; O75164; AlphaScreen JMJD2A-Tudor / H3K4me3 peptide binding; AID 504339; Potency, µM (series often up to 114 µM), usual class: inhibitors; note: nearly all actives have a fitted effect of over 50% in size
PLK1 PBD inh – blocks phosphopeptide binding to human PLK1 polo-box domain. 360,000 compounds, 2.8% hits. AID 720504. Plk1 PBD binding of FITC phosphopeptide, fluorescence polarization. Potency, µM, most hits filed as inhibitors; note: series mostly up to about 57 µM; nearly all actives have a fitted effect of over 65% in size
G9a block – blocks human histone lysine methyltransferase G9a; Q96KQ7; Potency, µM (series often up to 102 µM), actives largely listed as inhibitors; 350,000 compounds, 8.8% hits; AID 504332; G9a H3K9 monomethylation, AlphaScreen, 2 h; note: nearly all actives have a fitted effect of over 75% in size
Target sequence (Q96KQ7 913-1193 limits assumed): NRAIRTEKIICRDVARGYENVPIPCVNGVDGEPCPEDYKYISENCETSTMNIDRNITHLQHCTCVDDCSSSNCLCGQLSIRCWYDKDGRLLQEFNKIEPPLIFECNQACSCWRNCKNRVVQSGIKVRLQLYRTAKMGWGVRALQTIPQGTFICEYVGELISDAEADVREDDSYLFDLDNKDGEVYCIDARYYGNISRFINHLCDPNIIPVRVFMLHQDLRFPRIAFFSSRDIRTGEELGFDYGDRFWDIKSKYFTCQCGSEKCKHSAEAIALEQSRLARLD
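Step 1: enzyme (final 20 nM) with compound, 15 min RT. Step 2: substrate peptide 500 nM and SAM 20 uM, 2 h RT. Step 3: anti-H3K9me1 antibody and AlphaScreen beads, 10 min, then plate read.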
HP1b binding inh – blocks HP1-beta chromodomain binding to methylated histone tails; 390,000 compounds, 0.56% hits; AlphaScreen HP1-beta / biotin-H3K9me3 peptide binding; Potency, µM (series often up to 114 µM), actives largely listed as inhibitors; note: nearly all actives have a fitted effect of over 70% in size
Target sequence (P83916 whole entry, looked up): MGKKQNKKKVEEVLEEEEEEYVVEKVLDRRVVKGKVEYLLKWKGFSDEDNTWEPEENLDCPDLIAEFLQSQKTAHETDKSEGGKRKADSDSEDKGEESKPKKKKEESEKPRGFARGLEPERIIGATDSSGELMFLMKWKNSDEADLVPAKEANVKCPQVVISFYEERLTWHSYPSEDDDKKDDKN
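AlphaScreen: HP1-beta (50 nM) preformed 30 min with biotin-H3(1-18)K9me3 peptide (50 nM) in PBS pH 7.4, 0.01% Tween-20. Compound added for 30 min at RT, then streptavidin donor/nickel chelate acceptor beads (10 ug/mL) for 30 min.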
BAZ2B inh – BAZ2B (human) inhibition; AlphaScreen BAZ2B-H3K14Ac peptide displacement; 360,000 compounds, 4.4% hits; Potency, µM (top dose mostly 114 µM), most hits filed as inhibitors; Q9UIF8; AID 504333; note: nearly all actives have a fitted effect of over 60% in size
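AlphaScreen luminescence quantifies BAZ2B engagement of H3K14Ac peptide; the protein and biotinylated peptide are both at 50 nM final, buffer PBS pH 7.4 with 0.01% Tween-20, all steps at room temperature.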
Sfp inh – blocks B. subtilis Sfp PPTase activity. Q9F4F7. Biochemical Sfp PPTase activity, qHTS. Potency, µM, actives largely listed as inhibitors. 310,000 compounds, 3.5% hits;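 note: the enzyme is Sfp with the accession as filed and its product quenches rhodamine fluorescence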
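Reaction rates are the 30-min fluorescence difference (ex 525, em 598 nm) in wells containing 15 nM Sfp, 5 uM rhodamine-CoA and 12.5 uM BHQ-2-YbbR at pH 7.6 with 10 mM MgCl2.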
Numbers stand for hits; 0 = inactive; ? = inconclusive; - = no result shown; ! = a repeat was not active; [ ] = dose if it differs, or a comment. Calls come from the whole dose curve; as a rule, active = well fitted curve in the direction sought with a large enough effect; inconclusive = small, poorly fitted or top-dose-only effect, or another doubt; inactive = no such curve, though single readings can be large; an effect the other way counts as inactive or inconclusive.

SMILES | JMJD2A Tudor | PLK1 PBD inh | G9a block | HP1b binding inh | BAZ2B inh | Sfp inh
CCC(C)(C)NC(=O)c1cc([N+](=O)[O-])ccc1N1CCOCC1 | 0 | 0 | 0 | 0 | 0 | 0
COc1ccc(O)c(C(=O)c2cnc3nc4ccccc4n3c2)c1 | 0 | 0 | 31.6µM | 0 | 0 | 0
O=C(Oc1ccccc1Cl)c1ccc2c(=O)n3c(nc2c1)CCC3 | 0 | 0 | ? | 0 | 0 | -
C=C[C@]1(C)C=C2CCC3[C@](C)(CCC[C@@]3(C)C(=O)O)C2CC1 (stereo not given in full) | ? | 24µM | 0[12.7 µM] | 0 | 0 | -
CCOC(=O)C1=C(CSc2nc(CC)c(C)cc2C#N)OC(N)=C(C#N)C1c1ccc(OC)cc1 (stereo not given) | 32µM | ? | 4.5µM | 0 | 0 | 7.9µM
O=C(Cn1cc(SCc2cccc(F)c2)c2ccccc21)N1CCCC1 | 0 | - | 0 | 0 | ? | -
CC(C)C(OC(=O)c1cccs1)C(=O)NCc1ccco1 (stereo not given) | 0 | 0 | 0[12.7 µM] | 0 | 0 | 0
CC1(C(=O)Nc2ccc3c(c2)OCCO3)CCC(=O)N1CCOc1ccccc1 (stereo not given) | - | 0 | - | - | - | -
CCOC(=O)N1CCc2c(sc(NC(=O)Cc3ccccc3)c2C(=O)c2ccc(OC)cc2)C1 | 0 | 0 | ? | 0 | 0 | 0
CS(=O)(=O)Nc1cccc(-c2ccc3ncnc(NC4CC4)c3c2)c1 | - | - | 0[0.501 µM] | - | - | 0
COC(=O)c1ccc(C(=O)OC)c(NC(=O)CSCC(=O)O)c1 | 0 | 0 | - | 0 | 0 | 0
CC(=O)c1ccc(NC(=O)COC(=O)c2ccccc2N=Nc2ccc(N(C)C)cc2)cc1 | 12.6µM | 0 | 12.6µM | 31.6µM | 5.01µM | 0
Cc1ccc(C)c(NC(=O)CSc2nncn2C)c1 | 0 | 0 | 0 | 0 | 0 | 0
CCCCCCCCS(=O)c1sc2nc(C)cc(C)c2c1N (stereo not given) | 0 | ? | ? | 0 | 0 | 45µM
CC1(C)CC(=O)C(Sc2ccccc2[N+](=O)[O-])=C(O)C1 | 0 | 11µM | 50µM | 0 | ? | ?
O=C(NCc1ccco1)c1cnn2c(C(F)(F)F)cc(-c3cccs3)nc12 | 0 | 0 | 0 | 0 | - | 32µM
CCOc1ccc2oc(C(=O)N(C)CC(=O)Nc3ccc(OCC)c(OCC)c3)c(C)c2c1 | 0 | 0 | 56.2µM | 0 | 0 | -
O=C(Nc1nc(-c2ccccc2)ns1)c1ccncc1 | 0[11.4 µM] | 8.4µM | - | 0 | 0 | 0
COc1ccc(CCNC(=O)CC(c2ccccc2)c2cc(C)ccc2O)cc1OC (stereo not given) | 0 | 0 | 0[2.33 µM] | 0 | 0 | 0
COC(=O)/C(C#N)=C/c1c(N2CCN(c3ccccc3)CC2)nc2c(C)cccn2c1=O | ? | 0 | ? | 0 | 0 | 0
COc1ccc(F)cc1S(=O)(=O)N1CCCC(C)C1 (stereo not given) | 0 | 0 | 0 | 0 | 0 | 0
CN1CCC(=O)N(CCOc2ccccc2)CC1 | ? | 0 | 28µM | 0 | ? | 0
O=C1CCSc2ccc(Cl)cc2N1Cc1ccccc1 | 0 | 0 | 0[2.33 µM] | 0 | 0 | 0
CCOc1ccc(N2C(=O)CC(Sc3ncccn3)C2=O)cc1 (stereo not given) | 0 | 0 | 0 | 0 | 0 | 0
CCOC(=O)C1=C(c2ccccc2)OC(N)=C(C#N)C1c1ccncc1 (stereo not given) | 0 | 0 | 45µM | 0 | 0 | ?
SMILES | JMJD2A Tudor | PLK1 PBD inh | G9a block | HP1b binding inh | BAZ2B inh | Sfp inh
CCOc1cc(/C=C\c2nc(O)c([N+](=O)[O-])c(=O)[nH]2)ccc1OC(C)C | 0 | 0 | ? | 0 | 0 | 0
Cc1ccc(N(Cc2cc3cccc(C)c3[nH]c2=O)S(=O)(=O)c2ccccc2)c(C)c1 | ? | 15µM | ? | 0 | ? | 0
COc1cc(-c2nc3ccccc3nc2-c2ccc(O)c(OC)c2)ccc1O | 0 | 0 | - | 0 | 0 | 0
CCC(=O)NC(c1ccc(N(C)C)cc1)c1c(O)ccc2ccccc12 (stereo not given) | 50µM | 0 | 10µM | ? | 28µM | 0
CCS(=O)(=O)N1CC(=O)N(c2cc(C)ccc2C)C(C)(C(=O)NC2CCCCC2)C1 (stereo not given) | 0 | - | 0 | 0 | 0 | -
OCCN1CCN(CCC=C2c3ccccc3Sc3ccc(Cl)cc32)CC1 | - | - | ? | - | - | 0
COc1ccc2c(c1)c1c(c(=O)n(Cc3ccccc3)c(=O)n1Cc1cccc(Cl)c1)n2C | 0 | - | 0 | 0 | 0 | -
COCCCNC(=O)c1cc2cc3cc(OC)ccc3nc2o1 | 0 | 21µM | 0 | 0 | 0 | 0
Cc1cc2c(c(=O)n1-c1ccccc1)C1O[C@](c3ccsc3)(Cc3ccccc31)O2 | - | - | - | - | ? | 0
COc1cc(NS(=O)(=O)c2ccc(Nc3nc(-c4cccc([N+](=O)[O-])c4)cs3)cc2)nc(OC)n1 | ? | ? | 50µM | ? | 45µM | 0
COc1cccc(-c2nc3c(c(SCc4ccccc4)n2)Cc2c(CO)cnc(C)c2O3)c1 | 0 | - | ? | 0 | 0 | -
CCCCC(=O)NC(=S)Nc1cccc(NC(=O)c2ccccc2)c1 | 0 | 0 | 50µM | 0 | 0 | 0
COc1cc(/C=C2\C(=N)N3N=C(S(C)(=O)=O)SC3=NC2=O)ccc1OS(=O)(=O)c1ccccc1 | - | - | - | - | 50.1µM | 0
CC(C)OCC(O)CN1CCN(CCN2C(=O)c3cccc4cccc(c34)C2=O)CC1 (stereo not given) | 0 | 0 | ? | 0 | 0 | 0
Cc1nc(SCC(=O)NCc2ccccc2)c2oc3ccccc3c2n1 | 0 | 0 | 0 | 0 | 0 | 0
CCOC(=O)C(=O)/C(C#N)=C/Nc1ccc(F)cc1 | 0 | 0 | 35µM | 0 | ? | 0
O=C(Cc1cccs1)Nc1nnc(-c2ccncc2)s1 | 0 | 0 | 0[12.7 µM] | 0 | 0 | 0
CN1CCCC(CN2c3ccccc3Sc3ccccc32)C1 (stereo not given) | 0 | 0 | 0[12.7 µM] | 0 | 0 | 0
COc1cccc(N2CCN(C(=O)c3cc4cc(Cl)ccc4[nH]3)CC2)c1 | ? | 0 | 71µM | 0 | 0 | 0
O=C(O)CSc1nc2ccccc2n1Cc1ccccc1 | 89µM | ? | 0 | 0 | 0 | 0
NC(=O)c1nnn(Cc2cc(Cl)c(C(=O)c3ccc(Cl)cc3)c(Cl)c2)c1N | - | 0 | - | - | - | -
COc1cc2c(cc1OC)-c1cc(Nc3ccc(C(=O)O)cc3)nc(=O)n1CC2 | ? | 0 | ? | ? | 70.8µM | 0
CCc1ccc(NCc2cc3ccc(OC)cc3n(CC(=O)Nc3ccccc3C)c2=O)cc1 | 0 | - | 0 | 0 | 0 | -
COC(=O)C1=C(C)N(CC2CC2)C(=O)N[C@H]1CCc1ccccc1 | - | - | - | - | - | 0
C#CCOCCOCCOCCNc1nc(N2CCN(C(=O)[C@H]([C@@H](C)CC)n3cc(CCCN=C(N)N)nn3)CC2)nc(N2CCN(C(=O)[C@H](Cc3ccc(O)cc3)n3cc(CCO)nn3)CC2)n1 | ? | 0 | 44.7µM | 0 | ? | 0
C[n+]1nc(Nc2ccccc2)sc1-c1ccc(O)cc1 | 0 | 0 | ? | 0 | 0 | 0

Screening results from PubChem.
